Among all 52,000 compounds or so, about 4,300 (8.3%) were called active. Rule as the data show it: active = survival mostly below about 52% (no sharp cut-off); inactive = mostly above about 56%. Shown is part of a subset that was picked to be rich in actives.
What follows are molecules tested on DeltatarO mutant (assay: S. aureus survival, RN4220 and DeltatarO strains – OD600, teichoic acid synthesis inhibitors, primary screen (AID 463173)). Conditions: S. aureus RN4220 wild type/DeltatarO growth, OD600, 18 h, hits give low values, screened at 18.75 µg/mL (by protocol).
With `CCOC(=O)CCc1c(C)nc2cc(-c3cc(OC)cc(OC)c3)[nH]n2c1=O` the survival was 90% (inactive). In the case of `Cc1ccc(OCCSc2nc3ccccc3n2CC(=O)N2CCOCC2)c(C)c1`, the survival was 93% (inactive). `COc1ccc(C(=O)NCc2ccc3c(c2)CCN3C(=O)c2ccccc2)cc1` was tested, and the survival was 84% (inactive). With `CCc1ccccc1NC(=O)C(C)n1nc(-c2ccc(C)c(C)c2)ccc1=O` (stereo not given) the survival was 54% (inactive). `CCOC(=O)C1CCCN(c2c(C(=O)c3ccccc3)cnc3ccc(F)cc23)C1` (stereo not given) was tested, and the survival was 35% (active). For `COC(=O)c1cc2occc2n1Cc1nc(-c2ccccc2F)oc1C`, the survival was 102% (inactive). `O=C(NC1CCCC1)c1ccc(CSc2nc3cccnc3n2Cc2ccccc2)cc1` was tested, and the survival was 95% (inactive). In the case of `CCOC(=O)c1c(-c2ccccc2)csc1NC(=O)c1cc(-c2cccc(Cl)c2)on1`, the survival was 59% (inactive). For `CCCn1c2ccccc2c2cnn(CC(=O)N3CCC(C)CC3)c(=O)c21`, the survival was 76% (inactive). `CCOC(=O)C1CCN(c2c(C(=O)c3ccc(OC)cc3)cnc3ccccc23)CC1` was tested, and the survival was 125% (inactive). For `O=C(NCCc1ccc(F)cc1)C(=O)NCC(c1ccc2c(c1)OCO2)N1CCOCC1` (stereo not given), the survival was 74% (inactive). With `Cc1ccc(-n2c(=O)c3c4c(sc3n(CC(=O)c3ccc(Cl)cc3)c2=O)CCC4)cc1C` the survival was 168% (inactive). For `O=C(Cn1cc(C(=O)C(F)(F)F)c2ccccc21)N1CCCCCC1`, the survival was 56% (inactive). For `CC(=O)Nc1ccc(NC(=O)c2cc(=O)c3ccccc3o2)cc1`, the survival was 59% (inactive). For `Cc1ccc(N(Cc2cccs2)C(=O)c2ccc(Br)o2)cc1`, the survival was 73% (inactive). In the case of `CCc1ccc2[nH]c3nc(SCC(=O)OC(C)C)nnc3c2c1`, the survival was 108% (inactive). With `Fc1cccc(NCc2ccccc2-c2nnc(-c3ccccc3Cl)o2)c1` the survival was 110% (inactive). In the case of `Cc1cccc(OCC(=O)Nc2cccc(-c3nc4ccccc4s3)c2)c1`, the survival was 7% (active). For `COc1ccc(CCNC(=O)CCS(=O)(=O)c2cc(Br)cc3c2N(C(C)=O)CC3)cc1OC`, the survival was 53% (inactive). For `Cc1ccc(NC(=O)C2CCCN(c3cnccn3)C2)cc1Cl` (stereo not given), the survival was 75% (inactive). For `CC(C)c1cccc(C(C)C)c1NC1=NS(=O)(=O)c2ccccc21`, the survival was 76% (inactive). In the case of `Cn1c(=O)c2c(n3ncnc13)NC(=O)CC2c1cccc(F)c1` (stereo not given), the survival was 66% (inactive). With `C=CCNC(=O)C(C)N1CCN(C)CC1` (stereo not given) the survival was 73% (inactive). For `Cc1cn2c(=O)cc(COC(=O)c3ccc(NC(=O)c4ccc(F)cc4)cc3)nc2s1`, the survival was 96% (inactive). For `Oc1ccccc1C1OC2CCCCC2C2=CCCCC21` (stereo not given), the survival was 34% (active). With `Fc1ccc(Nc2c3c(nc4nncn24)CCC3)cc1` the survival was 74% (inactive). In the case of `CCCCOC(=O)c1ccc(Nc2ncnc3[nH]ncc23)cc1`, the survival was 55% (inactive). In the case of `O=C(c1cc2c(s1)-c1ccccc1OC2)N1CCN(c2ccc(F)cc2)CC1`, the survival was 59% (inactive). `CCN(CC)c1ncnc2c1cnn2-c1cc(Cl)ccc1C` was tested, and the survival was -5% (active). With `O=S1(=O)c2cccc3cccc(c23)N1Cc1ccccc1F` the survival was 81% (inactive). For `CCN(CC)C(=O)c1sc2c(c1C)c(=O)n(-c1ccc(Cl)c(Cl)c1)c(=O)n2Cc1cc(=O)n2c(C)cccc2n1`, the survival was 32% (active). In the case of `COc1ccc(CC(=O)NCCc2csc(-c3ccc(C(F)(F)F)cc3)n2)cc1`, the survival was -5% (active). With `COc1ccccc1CNC(=O)C(C)n1ccc2cc(S(=O)(=O)N3CCCC3)ccc21` (stereo not given) the survival was 81% (inactive). In the case of `COc1cc(NC(=O)Cn2c(=O)n(Cc3ccco3)c(=O)c3oc4ccccc4c32)cc(OC)c1`, the survival was 38% (active). `CC(=O)N1CCC2(CC1)OC(=O)C(C)=C2C(=O)Nc1cccc(Cl)c1C` was tested, and the survival was 70% (inactive). In the case of `C=C(C)c1cccc(C(C)(C)NC(=O)N2CCCC2)c1`, the survival was 111% (inactive). With `COc1ccc(C2c3c(-c4ccccc4O)n[nH]c3C(=O)N2Cc2ccco2)cc1` (stereo not given) the survival was 1% (active). With `Cc1ccc(C)c(N2CCN(C(=O)c3ccc4c(c3)c(C)c(C)n4C)CC2)c1` the survival was 73% (inactive). `O=C(NC1CCN(C(=O)NC2CCCCC2)CC1)c1ccc(F)cc1` was tested, and the survival was 85% (inactive). In the case of `COc1ccc2c(c1)c1c(c(=O)n(Cc3ccccc3)c(=O)n1CC(=O)NCc1ccccc1Cl)n2C`, the survival was 72% (inactive). With `Cc1cccc(NC(=O)N2CCc3c(sc4c3CCCC4)C2c2ccc(F)cc2)c1` (stereo not given) the survival was 37% (active). With `Cc1ccc2c(CNCC(C)c3ccccc3)c(C(=O)O)n(Cc3ccccc3C)c2c1` (stereo not given) the survival was 70% (inactive). `CCN1CCN(CCC(=O)Nc2ccc3c(c2)CCC3)CC1` was tested, and the survival was 95% (inactive). For `COc1cccc(CNc2nc3c(-c4cccc(C)c4)nnn3c3ccccc23)c1`, the survival was 96% (inactive). In the case of `Clc1ccccc1OCCSc1nnc(-c2cccs2)o1`, the survival was 43% (inactive). `Cc1ccn2c(Nc3ccccc3C)c(-c3ccncc3)nc2c1` was tested, and the survival was 85% (inactive). `O=C(OCc1ccccc1)Sc1nnc(-c2ccccc2Cl)o1` was tested, and the survival was 90% (inactive). In the case of `COC(=O)c1c(NC(=O)CCCOc2ccc(C)cc2)sc2c1CCCC2`, the survival was 8% (active). With `O=C(Cn1cc(SCc2ccc(Br)cc2)c2ccccc21)N1CCCCC1` the survival was 80% (inactive). With `Cc1ccc(S(=O)(=O)c2nc(-c3cccc(C)c3)oc2N2CCCCC2)cc1` the survival was 6% (active). With `COc1ccc2c(c1)-c1nc(NC(=O)c3cc(OC)c(OC)c(OC)c3)sc1CC2` the survival was 57% (inactive). With `CCOc1ccccc1CNC(=O)Cn1nc(N2CCN(c3ccccc3)CC2)ccc1=O` the survival was 84% (inactive). With `Cc1ccc(S(=O)(=O)c2nc(-c3cccs3)oc2SCC(=O)Nc2cc(C)cc(C)c2)cc1` the survival was 70% (inactive). For `Cc1ccc(-c2nc(C(=O)Nc3cccc(C#N)c3)c3n2CCCCC3)cc1`, the survival was 88% (inactive). With `CCCC12CCC(C(=O)O)(CC1)CC2` the survival was 83% (inactive). In the case of `CCOC(=O)N1CCC(NC(=O)c2ccc3c(c2)N(Cc2ccc(F)cc2)C(=O)c2ccccc2S3=O)CC1` (stereo not given), the survival was 58% (inactive). `CC(C)OCCCn1c(=O)c2ccccc2n2c(-c3ccc(F)cc3)nnc12` was tested, and the survival was 98% (inactive). In the case of `Cc1ccc(CNC(=O)c2cc(=O)c3cc(C)c(C)cc3o2)cc1`, the survival was 77% (inactive). `COC(=O)c1ccc(C(=O)OC)c(NC(=O)c2c(-c3ccccc3)noc2C)c1` was tested, and the survival was 147% (inactive). `COc1ccc(CNC(=O)CCCn2nc(C)c3sc4ccccc4c3c2=O)cc1OC` was tested, and the survival was 87% (inactive). For `Cc1ccc(-c2nc3cc(C(C)C)ccc3o2)cc1NC(=O)c1cc2ccccc2o1`, the survival was 19% (active). For `COc1ccccc1CNC(=O)CSc1nc2nc(C)c(Cc3ccccc3C)c(C)n2n1`, the survival was 118% (inactive). In the case of `COCCNC(=O)CSc1nc(-c2ccccc2)[nH]c1-c1ccc(OC)cc1`, the survival was 80% (inactive). `Cc1ccccc1C(=O)Nc1nnc(S(=O)(=O)N2CCc3ccccc32)s1` was tested, and the survival was 95% (inactive). With `Cc1ccccc1NC(=O)CCS(=O)(=O)c1cc(Br)cc2c1N(C(=O)C1CC1)CC2` the survival was 96% (inactive). `Cc1cccc(Cc2c(C)nc3nc(SCC(=O)NCc4ccccc4)nn3c2C)c1` was tested, and the survival was 40% (active). `CCCCSc1nnc2c(n1)OC(c1ccc(Br)s1)Nc1ccccc1-2` (stereo not given) was tested, and the survival was 10% (active). In the case of `CCOc1ccc(/C=C/c2nc3ccccc3n2S(=O)(=O)c2ccc(Br)cc2)cc1`, the survival was 59% (inactive). `Cc1nc(-c2ccccc2)cc(=O)[nH]1` was tested, and the survival was 109% (inactive). `COc1cccc(-c2nc(SCC(=O)NCC3CCCO3)c(-c3ccc(Cl)cc3)[nH]2)c1` (stereo not given) was tested, and the survival was 63% (inactive). `Cc1cccc(N2CCN(C(=O)c3cccc(-n4c(C)nc5cccnc54)c3)CC2)c1C` was tested, and the survival was 104% (inactive). With `COc1ccccc1C(=O)Nc1c(C(=O)N(C)c2ccccc2)sc2nc(C)cc(C)c12` the survival was 58% (inactive). `CCC1Oc2ccccc2N(CC(=O)NCc2ccc(C)cc2)C1=O` (stereo not given) was tested, and the survival was 78% (inactive). In the case of `CCc1ccccc1NC(=O)Cn1c(=O)nc(-c2ccccc2)c2ccccc21`, the survival was 90% (inactive). `Cc1ccc(C)c(N2CCN(C(=O)CCn3c(=O)c4cccn4c4cccnc43)CC2)c1` was tested, and the survival was 58% (inactive). With `Cc1cccc(C(=O)Nc2ccc(OCc3cc(=O)n4ccsc4n3)cc2)c1` the survival was 101% (inactive). For `Cc1ccc(OCc2nc3ccccc3n2CC(C)C)cc1`, the survival was 1% (active). With `CCCC12CN3CC(CCC)(CN(C1)C3c1c(C)[nH]c(=O)[nH]c1=O)C2=O` (stereo not given) the survival was 109% (inactive). With `CCOC(=O)c1cc2c(=O)n3ccccc3nc2n(CC(C)C)c1=NC(=O)C(C)Oc1ccccc1` (stereo not given) the survival was 165% (inactive). For `Cc1cccc(Cc2c(C)nc3nc(SCC(=O)NCc4ccc(F)cc4)nn3c2C)c1`, the survival was 56% (inactive). With `CCOC(=O)c1cc(OC(=O)c2cc(OC)cc(OC)c2)n(-c2ccccc2)n1` the survival was 62% (inactive). For `CC(=O)N1CCC(N(Cc2ccc(C)o2)C(=O)Nc2ccc(C)cc2)CC1`, the survival was 96% (inactive). With `Cc1ccc2c(c1)-c1ncc(C(=O)c3ccccc3O)cc1CO2` the survival was 3% (active). For `CCN(CC)S(=O)(=O)c1nnc(NC(=O)COc2ccc(C)cc2)s1`, the survival was 88% (inactive). For `CCOc1cc(C(=O)Nc2ccc3oc(-c4ccc(F)cc4Cl)nc3c2)cc(OCC)c1OCC`, the survival was 64% (inactive). With `COC(=O)CSc1nc2sc3c(c2c(=O)n1-c1ccc(C)cc1)CC(C(C)C)OC3` (stereo not given) the survival was 61% (inactive). For `Cc1cccc(N2CCN(C(=O)Cn3ncc4c5ccccc5n(C)c4c3=O)CC2)c1C`, the survival was 73% (inactive). For `COc1cccc(C(=O)COC(=O)c2cc(-c3cccs3)nc3ccccc23)c1`, the survival was 54% (inactive). `Cc1ccc(C)c(Nc2ncnc3c2cnn3-c2ccc(F)cc2)c1` was tested, and the survival was -1% (active). With `Nc1ccc(N2CCOCC2)c(N)c1` the survival was 74% (inactive).

— PubChem BioAssay AID463173 (ICCB-Longwood Screening Facility, Harvard Medical School, 2010)
